Assay results published in PubChem BioAssay AID488841 (Sanford-Burnham Center for Chemical Genomics, 2010).
About 380 (27%) of roughly 1,400 compounds were called active.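 The calls were made as follows: active = mean inhibition above 50% across duplicate retests at 10 µM; inactive = the rest.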 This is one part of the list.

Experiment: inhibition of NALP1/ASC/caspase-1 reporter signal in yeast, confirmation, NALP1 inhibitor project, S. cerevisiae, luminescence, single concentration (AID 488841);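 also: plate controls were DMSO in galactose medium for no effect and cells in plain SD medium for full effect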
Details: S. cerevisiae NALP1/ASC/Caspase-1 reporter, beta-gal luminescence; at 10 µM; hits give high values

SMILES | inhibition
CC(C)CCn1c(=O)c(C(=O)NCc2ccco2)c(O)c2ccccc21 | 35% (inactive)
CN1C2CCC1/C(=C/c1ccccn1)C(=O)/C2=C\c1ccccn1 | 98% (active)
C[C@H]1C[C@@H](C)C(=O)[C@@H]([C@H](O)CC2CC(=O)NC(=O)C2)C1 | 99.8% (active)
O=C(c1cc2c(s1)-c1ccccc1OC2)N1CCC2(CC1)OCCO2 | 35.5% (inactive)
c1ccc2sc(NC3=NCCN3)nc2c1 | 99.8% (active)
Clc1ccc2nc3c(c(-c4ccccc4)c2c1)CNCC3 | 46% (inactive)
CCOc1cc(CNCCc2c[nH]c3ccccc23)cc(Cl)c1OCC | 48% (inactive)
Nc1cc(Cl)c2nonc2c1[N+](=O)[O-] | 62.5% (active)
CN[C@H]1C[C@H]2O[C@@](C)([C@H]1OC)n1c3ccccc3c3c4c(c5c6ccccc6n2c5c31)C(=O)NC4 | 99.7% (active)
COc1cc2c(cc1OC)CN(c1ccc([N+](=O)[O-])c(C(F)(F)F)c1)CC2 | 45.4% (inactive)
CC1(C)C[C@H]2C=C(C=O)[C@]3(C=O)C[C@]3(C)[C@H]2C1 | 32.4% (inactive)
Cc1cccc(N2C(=O)NC(=O)/C(=C/c3ccc([N+](=O)[O-])o3)C2=O)c1 | 31.1% (inactive)
CC(C)NS(=O)(=O)c1ccc(OCC(=O)N2CCN(C)CC2)cc1 | 4.2% (inactive)
CNC(=O)Oc1ccc2ncccc2c1 | 35.5% (inactive)
Cc1ccc(S(=O)(=O)NC(CC(=O)N2CCC3(CC2)OCCO3)c2ccco2)cc1 (centres undefined) | 37.2% (inactive)
Cc1cc2ccccn2c1C(C[N+](=O)[O-])c1c(F)cccc1Cl (centres undefined) | 71% (active)
Nc1c2c(nc3sc4c(c13)CCCCC4)CCCC2 | 84.5% (active)
CC(Cc1ccccc1)NC(=O)/C=C/c1ccc(Cl)cc1 (centres undefined) | 50% (active)
CC(Cc1ccccc1Sc1ccccc1)N(C)C (centres undefined) | 34.8% (inactive)
Cc1ccc(Cn2cc(C=O)c(-c3ccc(C)cc3)n2)cc1 | 59.5% (active)

SMILES | inhibition
CSc1ncc(Cl)c(C(=O)O)n1 (tested in a mixture with another compound) | 21.1% (inactive)
O=C1/C(=C/c2cc3c(cc2Cl)OCO3)N2CCC1CC2 | 47.5% (inactive)
Fc1ccc(C(OCCN2CCCC2)c2ccc(Br)cc2)cc1 (centres undefined) | 49.5% (inactive)
CN1CCN(c2ccc(N)c(N3CCN(C)CC3)c2)CC1 | 33.6% (inactive)
Cc1ccc(/C=C2\C(=O)NC(=O)N(CC3CCCO3)C2=O)s1 (centres undefined) | 36.6% (inactive)
COc1cc(/C=C(/C)[N+](=O)[O-])ccc1OCc1ccccc1Cl | 73.4% (active)
CCCCCn1c(=O)c(C(=O)Nc2nc3ccccc3[nH]2)c(O)c2ccccc21 | 23.1% (inactive)
Cc1ccc(-c2nc(N3CCOCC3)s[n+]2-c2ccccc2)cc1 | 40.2% (inactive)
Nc1ccc(C2(c3ccc(N)cc3)CN3CCC2CC3)cc1 | 25.7% (inactive)
CN1/C(=C\C=C\C2=[N+](C)c3ccc4ccccc4c3C2(C)C)C(C)(C)c2ccccc21 | 100% (active)
Cc1ccc(C)c(NC(=S)NCCc2cnc[nH]2)c1 | 23.7% (inactive)
COCCNCCOc1ccc(C(C)(C)c2ccccc2)cc1 | 50.5% (active)
CC1CCCC(C)N1/N=C/c1c[nH]c2ccc(Br)cc12 (centres undefined) | 19.6% (inactive)
Nc1c2c(nc3sc4c(c13)CCCC4)CCCCC2 | 40.5% (inactive)
O=C(c1ccccc1)C(CN1CCCC1)c1ccccc1 (centres undefined) | 27.6% (inactive)
O=C1/C(=C/c2cccc([N+](=O)[O-])c2)N2CCC1CC2 | 46.3% (inactive)
N#CCCn1cc(C(=O)NCc2ccccc2)c(-c2ccccc2)n1 | 37.1% (inactive)
CCCCN(Cc1ccccc1)C1CCN(CCc2ccccc2)CC1 | 55.1% (active)
CCOCCN1CCN(c2nnc3n2-c2ccc(Cl)cc2C(c2ccccc2Cl)=NC3)CC1 | 32.9% (inactive)
